In PubChem BioAssay (Tox21):
Inconclusive results are not listed. Entries that show only a call come without a potency. Values without a mark were called inactive. Activity calls are given as the source filed them. The call rests on the fitted dose curve.

Target: Beta-2 adrenergic receptor (Homo sapiens) (UniProt P07550)
Assay: Adrenergic beta2 receptor (ADRB2) small molecule agonists, cell-based qHTS assay (AID 1963593);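 on activation: CHO cells stably overexpressing human ADRB2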
Procedure, shortened: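 CHO cells stably over-expressing ADRB2 were plated overnight at 37C, then dosed with compounds plus a stimulation mix containing 100uM IBMX and 25uM Ro-20-1724 for 0.5hr at room temperature. cAMP was measured by HTRF competition, 1hr.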
Potency means the concentration at half of the fitted maximal effect.

Chain of Beta-2 adrenergic receptor (Homo sapiens) (P07550 whole entry, looked up): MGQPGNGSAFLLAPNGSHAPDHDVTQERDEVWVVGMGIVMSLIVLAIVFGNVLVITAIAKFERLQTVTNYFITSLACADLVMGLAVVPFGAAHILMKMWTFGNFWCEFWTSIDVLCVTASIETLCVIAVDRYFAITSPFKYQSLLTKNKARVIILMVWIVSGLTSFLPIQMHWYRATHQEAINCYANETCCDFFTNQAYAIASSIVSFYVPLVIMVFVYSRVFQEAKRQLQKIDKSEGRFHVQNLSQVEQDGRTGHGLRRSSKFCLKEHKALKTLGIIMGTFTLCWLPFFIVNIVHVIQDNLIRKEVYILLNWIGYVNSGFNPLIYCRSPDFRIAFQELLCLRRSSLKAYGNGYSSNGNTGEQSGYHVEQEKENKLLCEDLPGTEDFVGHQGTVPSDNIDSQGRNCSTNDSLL

SMILES | Potency | activation
O=C(NCCO[N+](=O)[O-])c1cccnc1 | inactive | 
Cc1ccsc1C(=CCCN1CCC[C@@H](C(=O)O)C1)c1sccc1C | inactive | 
O=S(=O)(O)c1ccc(O)c2ncccc12 | inactive | 
CNC(=O)c1cnn(-c2nc(N)c3ncn([C@@H]4O[C@H](CO)[C@@H](O)[C@H]4O)c3n2)c1 | inactive | 
CC(C)SCc1ccco1 | inactive | 
c1ccc(CC2=NCCN2)cc1 | inactive | 
C#CC(C)N(C)C(=O)Nc1ccc(Cl)cc1 (stereo unspecified) | inactive | 
O=C(O)c1cccc(Cl)n1 | inactive | 
CCOC(=O)C1=NOC(c2ccccc2)(c2ccccc2)C1 | inactive | 
CC(C)Cc1ccc(C(C)C(=O)OCc2ccccn2)cc1 (stereo unspecified) | inactive | 
COc1ccc2[nH]c(S(=O)Cc3ncc(C)c(OC)c3C)nc2n1 (stereo unspecified) | inactive | 
CCOC(=O)C(=O)CCCCCCl | inactive | 
CCOC(=O)c1ccc(OC(=O)CCCCCN=C(N)N)cc1 | inactive | 
CCCCOC(=O)CC | inactive | 
C1=C\CC/C=C\CC/1 | inactive | 
CC(CN1CC(=O)NC(=O)C1)N1CC(=O)NC(=O)C1 (stereo unspecified) | inactive | 
CCN(CC)CCOc1ccc(C(O)(Cc2ccc(Cl)cc2)c2ccc(C)cc2)cc1 (stereo unspecified) | inactive | 
CC(C)(C)C(=O)Oc1ccc(S(=O)(=O)Nc2ccccc2C(=O)NCC(=O)O)cc1 | inactive | 
O=C(OC1C[C@H]2CC[C@@H](C1)[N+]21CCCC1)C(O)(c1ccccc1)c1ccccc1 (stereo partly specified) | inactive | 
CC(=O)O[C@H]1CC[C@@]2(C)C(=CC[C@@H]3[C@@H]2CC[C@]2(C)C(C(C)=O)=CC[C@@H]32)C1 | inactive | 
COc1cccc(-c2ccc(/C=C\CN3CCCCCC3)cc2Cl)c1 | inactive | 
Cc1cc(NC(=O)C2=C(O)c3ccccc3S(=O)(=O)N2C)no1 | inactive | 
N#CCC(=O)NN | inactive | 
CCCCCCCC/C=C\CCCCCCCC(=O)OC[C@@H](O)[C@H]1OC[C@H](O)[C@H]1O | inactive | 
COCCc1ccccn1 | inactive | 
CCOC(=O)c1cccnc1 | inactive | 

SMILES | Potency | activation
CCC(=O)c1c(O)cc(O)cc1O | inactive | 
CCN(CC)CCOCCOC(=O)C1(c2ccccc2)CCCC1 | inactive | 
CCCCC(CC)COC(=O)CC#N (stereo unspecified) | inactive | 
CNC(=O)c1c(I)c(NC(=O)CCCCC(=O)Nc2c(I)c(C(=O)O)c(I)c(C(=O)NC)c2I)c(I)c(C(=O)O)c1I | inactive | 
Nc1ccc(S(=O)(=O)Nc2ccccn2)cc1 | inactive | 
C=C1CC[C@H]2O[C@]2(C)CC[C@@H]2[C@@H]1CC2(C)C | inactive | 
CC(=O)N(CC(=O)N(C)C)c1ccccc1 | inactive | 
CCCCCCCCCCCc1ccccc1 | inactive | 
O=C(Oc1ccccc1)c1ccccc1C(=O)Oc1ccccc1 | inactive | 
Nc1ccc(S(=O)(=O)Nc2ccccc2)cc1 | inactive | 
CN(C)CCN(Cc1ccsc1)c1ccccn1 | inactive | 
C#CCN[C@@H]1CCc2ccccc21 | 29.8 µM (active) | 
CN1CCN(CC(=O)N2c3ccccc3C(=O)Nc3cccnc32)CC1 |  | -0.465% [at 8.39 µM]
CC(C)=CC(=O)C=C(C)C | inactive | 
O=C(OCc1ccccc1)C(=O)OCc1ccccc1 | inactive | 
CCCCOc1cc(C(=O)OCCN(CC)CC)ccc1N | inactive | 
CCN1CCCC1CNC(=O)c1cc(S(=O)(=O)CC)c(N)cc1OC (stereo unspecified) | inactive | 
C#Cc1ccc(-c2ccccc2F)cc1 | inactive | 
CN1CCN(c2c(F)cc3c(=O)c(C(=O)O)cn4c3c2OCN4C)CC1 | inactive | 
COc1cc(NS(=O)(=O)c2ccc(N)cc2)ncn1 | inactive | 
CC(C)CC(=O)C1C(=O)c2ccccc2C1=O | inactive | 
O=C(O)c1cccc(O)c1 | inactive | 
COc1ccc(-c2cc(=O)c3c(O)cc(O[C@@H]4O[C@H](CO[C@@H]5O[C@@H](C)[C@H](O)[C@@H](O)[C@H]5O)[C@@H](O)[C@H](O)[C@H]4O)cc3o2)cc1O | inactive | 
CC(=O)[C@H]1CC[C@H]2[C@@H]3C=CC4=CC(=O)CC[C@@]4(C)[C@@H]3CC[C@]12C | inactive | 
Brc1ccc(-c2ccccc2)cc1 | inactive | 
